Bioassay records: PubChem BioAssay, National Center for Advancing Translational Sciences (NCATS)
RORg inh = ROR gamma (mouse) transcription inhibition; P51450; Drosophila S2 Gal4-RORgamma UAS-luciferase reporter, 20 h; Potency, µM (top dose mostly 53.6 µM), without a hit: at the top dose activity change, negative = inhibition, actives largely listed as inhibitors; hit rate 5.4% among 310,000; also: potency is read from the fitted curve at half-maximal effect; nearly all actives have a fitted effect of over 60% in size
Target sequence (P51450 whole entry, looked up, the tested form may be a part): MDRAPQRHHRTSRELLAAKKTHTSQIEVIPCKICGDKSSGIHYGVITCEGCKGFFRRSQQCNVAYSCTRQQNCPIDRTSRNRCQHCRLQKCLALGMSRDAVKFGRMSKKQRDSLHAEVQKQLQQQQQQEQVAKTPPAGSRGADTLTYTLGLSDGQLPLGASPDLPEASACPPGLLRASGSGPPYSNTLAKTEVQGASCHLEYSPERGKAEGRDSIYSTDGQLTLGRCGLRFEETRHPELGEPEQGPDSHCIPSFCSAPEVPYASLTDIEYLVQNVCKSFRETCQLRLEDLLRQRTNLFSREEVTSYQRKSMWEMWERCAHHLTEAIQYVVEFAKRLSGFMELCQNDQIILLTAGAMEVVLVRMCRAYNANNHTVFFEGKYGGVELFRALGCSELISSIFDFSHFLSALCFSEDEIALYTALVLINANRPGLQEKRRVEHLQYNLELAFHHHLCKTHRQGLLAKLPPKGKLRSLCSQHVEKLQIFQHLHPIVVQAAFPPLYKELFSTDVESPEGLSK
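ROR gamma transcriptional activity was tracked as Gal4-UAS luciferase output in stably transfected Drosophila Schneider cells, with compound added 1 hr before 700 uM copper sulfate induction and a 20 hr ambient-temperature incubation.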
IL-1B inflam inh = blocks inflammasome-driven IL-1 beta release; activity change, % at 57.5 µM; THP-1 LPS/ATP IL-1B secretion, AlphaLISA, 16 h; active compounds read low; hit rate 4.7% among 360,000; in the data active = activity change below about -50%; inconclusive = mostly about -30% to -49%
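Secreted IL-1B measured by AlphaLISA bead assay after 16 h compound exposure of THP-1 cells; compounds (final up to 57.5 uM) added 1 h before LPS (250 ng/mL) and ATP (1.25 mM) stimulation; lower signal means less secretion.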
LDHA block = inhibitors of human lactate dehydrogenase A. P00338. purified LDHA, NADH/diaphorase-resazurin fluorescence; active compounds read low. activity change, % (values are at about 110 or 230 µM). hit rate 0.15% among 480,000. AID 1347041; in the data active = activity change below about -30%; inconclusive = mostly about -25% to -30%;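 also: plate controls were DMSO wells for no effect and wells without enzyme for full effect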
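Resorufin fluorescence (ex540/em590), read at 0 and 20 min after diaphorase/resazurin addition, reports the NADH left after a 5 min room-temperature reaction of 2 nM human LDH5 with 0.06 mM NADH and 0.2 mM pyruvate.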
TDP1 cell noCPT = qHTS for Inhibitors of human tyrosyl-DNA phosphodiesterase 1 (TDP1): qHTS in cells in absence of CPT. DT40 Tdp1-/- hTDP1 cells, no CPT, ATP luminescence, 48 h. Potency, µM (titrated, usually from 46.2 µM), inactives show top-dose activity change, negative = growth inhibition, most hits filed as inhibitors. hit rate 15% among 420,000; also: potency is read from the fitted curve at half-maximal effect; nearly all actives have a fitted effect of over 55% in size
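A cellular qHTS used chicken DT40 cells lacking endogenous Tdp1 but carrying stably transfected human TDP1. Compounds were applied without camptothecin, and cell growth kinetics were judged by ATP-dependent luminescence after ≥48 hr.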
TDP1 cell CPT = DT40-hTDP1 cell growth loss with CPT; chicken DT40 Tdp1-/-;hTDP1 cells + 20 nM CPT, ATP luminescence, 48 h; Potency, µM (doses to about 46.2 µM), for the others: top-dose activity change, negative = growth inhibition, usual class: inhibitors; hit rate 12% among 420,000; AID 686979; also: potency is read from the fitted curve at half-maximal effect; nearly all actives have a fitted effect of over 55% in size
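Chicken DT40 Tdp1-/- cells stably complemented with human TDP1 were seeded at 400 cells/well in medium containing 20 nM camptothecin, exposed to pin-transferred compounds, and grown at 37 °C for at least 48 hr. Viability was read as ATP luminescence.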
Gal4-VP16 FLuc = Gal4-VP16 reporter inhibition counter-screen; AID 2546; Potency, µM (titrated, usually from 53.6 µM), inactives show top-dose activity, negative = inhibition, hits mostly inhibitors; Drosophila S2 Gal4-VP16 UAS-luciferase, luminescence, 20 h; hit rate 3.5% among 310,000;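 also: Gal4-VP16 expression switched on by copper sulfate through the metallothionein promoter; potency is read from the fitted curve at half-maximal effect; nearly all actives have a fitted effect of over 50% in size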
* = called active by the depositor; ? = inconclusive; / = not tested or not shown; [ ] = another dose, or the depositor's remark. The list is not random: actives were taken first. Their share in the collection is about 18%. Unless noted, calls follow the shape of the dose curve; as a rule, active = well fitted curve in the direction sought with a large enough effect; inconclusive = small, poorly fitted or top-dose-only effect, or another doubt; inactive = no such curve, though single readings can be large; an effect the other way counts as inactive or inconclusive. Unless noted, % is scaled to controls: 0 for no effect and ±100 for the full control effect.

SMILES	RORg inh	IL-1B inflam inh	LDHA block	TDP1 cell noCPT	TDP1 cell CPT	Gal4-VP16 FLuc
O=C(COC(=O)c1ccc(S(=O)(=O)N2CCCCCC2)cc1)NCc1ccccc1	/	/	-1.5	/	/	/
Cc1ccsc1/C=N/n1c(-c2cccnc2)n[nH]c1=S	11.2µM*	-2.5	-8.3	12.1%	-4.9%	-19.5%
Cc1ccc(NC(=O)CCCn2c(=S)[nH]c3ccsc3c2=O)cc1C	12.6µM*	36.7	-3.1	20.1%	-8.8%	?
CC(=O)O/N=C1\C(=O)N(Cc2ccc(C)cc2)c2ccccc21	0.5%	-93.6*	-4.0	?	-10.7%	-29.4%
CCn1c(=O)n(CC)c2cc(N3CCCC3)c(NC(=O)Nc3cccc(SC)c3)cc21	/	/	6.6	/	/	/
CCCc1nn2c(-c3ccccc3)nnc2o1	/	-67.0*	0.2	?	-15.6%	/
CCN(CC)CCn1c(SCC(=O)NCc2ccco2)nc2c(sc3ccccc32)c1=O	-38.5%	-18.8	-3.4	?	?	2.0%
CC(C(=O)NC(N)=O)N1CCN(c2ccccc2F)CC1 (stereo not drawn)	/	/	1.5	/	/	/
O=C(NCc1csc(-c2cccs2)n1)Nc1ccc(F)cc1F	19.9%	-7.6	-10.3	11.6µM*	?	-7.5%
Cc1c(Cl)cccc1NC(=S)N/N=C/c1ccccc1Cl	1µM*	4.2	-0.6	?	?	4.47µM*
COc1ccc(-n2sc3ccccc3c2=O)cc1	/	-105.8*	-18.4	2.91µM*	3.66µM*	/
COCC(C)NC(=O)CCS(=O)(=O)c1nc(-c2ccc(OC)cc2)cc(C(F)(F)F)n1 (stereo not drawn)	2.3%[0.365 µM]	-102.3*	-8.3	4.61µM*	4.11µM*	/
COCCCNc1ncnc2ccc(C)cc12	?	26.0	-1.5	18.4µM*	16.4µM*	?
O=C1CC(N2CCCCC2)C(=O)N1c1ccccc1 (stereo not drawn)	10µM*	6.3	-2.7	?	?	20µM*
c1ccc(-c2ccc(CNCCN3CCCC3)cc2)cc1	/	/	3.7	/	/	/
Brc1ccccc1-c1nnc(CN2CCc3ccccc3C2)o1	/	/	0.1	/	/	/
O=C(NCCc1ccc(Cl)cc1)C1CCOCC1	/	/	1.7	/	/	/
CCc1ccccc1NS(=O)(=O)c1ccc2c(c1)CCN2C(=O)C1CC1	/	/	-3.1	?	?	/
CCCS(=O)(=O)c1c(S(=O)(=O)CCC)c2c(N)cccn2c1C(=O)c1ccc(Br)cc1	28.8%	-17.1	8.2	?	16.4µM*	-1.8%
CN(Cc1nc(Cc2ccccc2F)no1)[C@@H]1CS(=O)(=O)C[C@H]1O	1.9%	-6.7	-8.4	-3.1%	-0.8%	-0.8%
O=C(Nc1cccc(C(=O)Nc2ccc(Cl)cn2)c1)c1ccccc1	21.3%	?	-12.7	-18.5%	?	-3.8%
CCN(CC)C(=S)Nc1ccc(Cl)c(Cl)c1	17.8µM*	5.2	0.5	?	-8.5%	?
CCOC(=O)c1c(-c2ccc3ccccc3c2)csc1NC(=O)CCCC(=O)O	/	15.7	-0.2	?	-17.1%	/
COc1ccc(C2=NS(=O)(=O)N(C)C(C(=O)Nc3ccn(Cc4ccccc4C)n3)=C2)cc1	/	/	4.0	/	/	/
CCN(CC)CCNC(=O)c1ccc(Cl)c(S(=O)(=O)Nc2ccccc2OC)c1	4.4%	12.5	-6.8	?	-18.5%	0.0%
SMILES	RORg inh	IL-1B inflam inh	LDHA block	TDP1 cell noCPT	TDP1 cell CPT	Gal4-VP16 FLuc
CN(c1ccccc1C(=O)O)S(C)(=O)=O	-2.7%	-0.6	-1.3	-7.1%	9.7%	1.6%
CCc1ccc(NC(=O)c2c(Cl)nc(C)c(Cl)c2C)cc1	31.3%	-0.6	-4.8	25.9µM*	?	2.6%
CC(C)(C)c1cnnn1-c1ccc(C(=O)CCl)cc1	?	-105.7*	-5.3	1.84µM*	1.3µM*	?
COc1cccc(-n2nc(C#N)c(Cl)cc2=O)c1	3.55µM*	-101.4*	2.1	2.91µM*	2.31µM*	7.08µM*
CCOc1ccc(N(C(=O)c2cc(OC)c(OC)c(OC)c2)C2C=CS(=O)(=O)C2)cc1 (stereo not drawn)	/	/	3.8	/	/	/
S=c1[nH]nc(-c2cc(-c3ccccc3)n[nH]2)n1/N=C/c1ccc(Cl)c(Cl)c1	10µM*	63.1	-42.2*	?	?	7.94µM*
CN(C)c1ccc(CNc2ccc3c(c2)ncn3C)cc1	0.1%	-58.6*	7.7	23.1µM*	14.6µM*	-4.0%
CCOC(=O)COc1ccc(Br)cc1/C=C1\NC(=O)NC1=O	/	/	-3.6	/	/	/
COc1ccccc1-n1c2nc3ccccc3nc2c2c(=O)n(-c3cc(C)cc(C)c3)cnc21	48.7%	-94.6*	-3.5	?	3.66µM*	-11.6%
O=C(c1ccncc1)N1N=C(c2ccc(Br)cc2)CC1c1ccccc1O (stereo not drawn)	24.9%	-62.6*	-4.0	?	?	-14.7%
COc1cc2c(cc1OC)C(C)N(C(=O)c1cccc([N+](=O)[O-])c1)CC2 (stereo not drawn)	?	-52.9*	-4.3	?	?	-7.2%
O=C(Nc1ccc2c(c1)CN(C(=O)Nc1ccc(F)cc1)CC2)c1ccccn1	/	-14.8	-10.3	4.11µM*	5.8µM*	/
Nc1ccccc1OCC(F)(F)F	/	/	-0.4	/	/	/
COc1ccc(/C=C2\CCc3c2nc2ccccc2c3C(=O)O)cc1OC	8.91µM*	0.0	5.4	-25.0%	-18.9%	11.2µM*
COCCc1ccc(-c2csc(NC(=O)c3cc4cnn(C(C)C)c4nc3C)n2)cc1	/	/	-0.2	/	/	/
COc1ccc(CC(=O)NCC(c2cccs2)S(=O)(=O)c2ccc(C)cc2)cc1 (stereo not drawn)	/	/	1.5	25.9µM*	?	/
CC(C)CCn1c(N2CCN(Cc3ccccc3Cl)CC2)nc2c1c(=O)[nH]c(=O)n2C	/	/	-20.9	/	/	/
CC1=C(c2ccc(C(C)C)cc2)S(=O)(=O)N=C1N1CCN(c2ccccc2F)CC1	/	/	-4.8	18.4µM*	?	/
O=C(COc1ccccc1)Nc1nc2c(s1)CCCC2	-12.3%	-20.4	-0.3	?	?	1.3%
CCOC(=O)c1c2ccc(OCC(=O)N/N=C/c3ccc(C)cc3)cc2n2ccccc12	-7.9%	3.8	17.6	18.4µM*	?	-13.0%
